Results: PubChem BioAssay (NCI)
Where “and” joins values, the source holds several entries; their conditions need not be identical. Identical values can stand only once. About 83,000 compounds went through this panel and 20% of them were active in at least one assay; those are over-represented in the sample as a whole.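 For each line, cells grew in 96-well plates with the test compound present at a single concentration for 48 hours.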 Calls of active or inactive are those of the source. Rule for the calls: active = growth percent below 10; inactive = the rest.

tested on: HCC-2998 colon; test: NCI-60 one-dose screen, 48 h (100 = growth as untreated, 0 = no growth, -100 = all killed); settings: 10 µM

| Compound | growth |
| --- | --- |
| COc1cc(N)ccc1Nc1c2ccccc2nc2ccccc12 | 94.8% (inactive) |
| O=[N+]([O-])c1cc(S(=O)(=O)Nc2ccccc2)ccc1Cl | 90% (inactive) |
| CCOC(=O)[C@]1(Br)CC[C@@]1(Br)C(=O)OCC | 124% (inactive) |
| N#C/C(=C/N1C(=O)/C(=C/c2ccc([N+](=O)[O-])cc2)SC1=S)c1nc2ccccc2s1 | 92.6% (inactive) |
| Cn1ncc2cc3c(Nc4ccc(Cl)cc4)cccc3nc21 | 110% (inactive) |
| S=P(N1CC1)(N1CC1)N1CC1 | 109% (inactive) |
| O=C1c2cccc3cc([N+](=O)[O-])cc(c23)C(=O)N1CCN1CCCC1 | -69.6% (active) |
| N#CC(=C1C=CC(=NO)C=C1)c1ccccc1 | 90.6% (inactive) |
| Cc1cc(N=C2C=CC(=[N+](C)C)C=C2)c(N)cc1N | 60.8% (inactive) |
| CN(C)CCNc1cccc2sc3ccc(O)cc3c(=O)c12 | 17.9% (inactive) |
| Cn1c2nc3ccccc3c-2nc2ccccc21 | 118% (inactive) and 102% (inactive) |
| CCC(C)(c1ccc(O)c(C)c1)c1ccc(O)c(C)c1 | 107% (inactive) |
| O=Nc1ccc(Nc2ccccc2)cc1 | 93.8% (inactive) |
| O=c1[nH]cc(/C=N\Nc2ccccc2)c(=O)[nH]1 | 76.9% (inactive) |
| CN(C)c1ccc(/C=C/c2ccnc3ccccc23)cc1N | 104% (inactive) |
| COc1cccc(C(c2cc3c(cc2O)OCO3)N2CCOCC2)c1OC (stereo not given) | 113% (inactive) |
| O=C1C=CC(=O)N1c1ccc(N2C(=O)C=CC2=O)cc1 | 115% (inactive) |
| CC(=O)O[C@H]1C(=O)[C@@]2(C)[C@H]([C@H](OC(=O)c3ccccc3)[C@]3(O)C[C@H](OC(=O)[C@H](O)[C@@H](NC(=O)c4ccccc4)c4ccccc4)C(C)=C1C3(C)C)[C@]1(OC(C)=O)CO[C@@H]1C[C@@H]2O | -3.97% (active) and -21.4% (active) |
| COc1ccc(C(C#N)=C2C=CC(=NO)C=C2)cc1 | 105% (inactive) |
| CN(CC(=O)O)c1ccc(/C=C/c2ccnc3ccccc23)cc1 | 91.9% (inactive) |
